Bioassay records deposited in PubChem BioAssay by National Center for Advancing Translational Sciences (NCATS).
NPSR antagonist = blocks cAMP signaling of the human neuropeptide S receptor. 220,000 compounds, 1% hits. CHO-NPSR cells, cAMP TR-FRET, antagonist mode. Potency, µM (titrated, usually from 38.3 µM), without a hit: top-dose activity change, negative = inhibition, most hits filed as inhibitors. Q6W5P4; further: potency means the concentration at half of the fitted maximal effect; nearly all actives have a fitted effect of over 50% in size
Target sequence (Q6W5P4 whole entry, looked up): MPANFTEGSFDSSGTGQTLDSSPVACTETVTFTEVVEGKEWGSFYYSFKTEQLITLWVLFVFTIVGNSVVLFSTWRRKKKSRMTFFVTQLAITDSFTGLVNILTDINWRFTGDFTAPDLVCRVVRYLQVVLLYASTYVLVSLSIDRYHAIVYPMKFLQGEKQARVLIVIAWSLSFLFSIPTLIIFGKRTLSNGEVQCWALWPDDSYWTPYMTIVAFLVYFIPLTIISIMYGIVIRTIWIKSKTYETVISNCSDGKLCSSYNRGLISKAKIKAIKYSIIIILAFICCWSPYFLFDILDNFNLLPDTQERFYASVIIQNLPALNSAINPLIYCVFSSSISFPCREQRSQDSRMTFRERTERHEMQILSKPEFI
ALDH1A1 inh = ALDH1A1 (human) enzyme inhibition; P00352; Purified ALDH1A1, NADH fluorescence, propionaldehyde substrate; Potency, µM (highest dose often 75.3 µM), without a hit: at the highest dose activity, negative = inhibition, most hits filed as inhibitors; 220,000 compounds, 7.3% hits; active means well fitted inhibition curve with a large enough effect, not every such curve was filed as active; inconclusive means small, poorly fitted or top-dose-only effect, or another doubt; inactive means no such curve, though single readings can be large or run the other way;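 further: potency means the concentration at half of the fitted maximal effect; plate controls were no enzyme wells and a reference inhibitor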
IMPase Li inh = IMPase inhibition in cells with lithium potentiation; 210,000 compounds, 0.35% hits; CHO-M1 cells, IP1 TR-FRET (IP-One), carbachol + lithium; Potency, µM (highest dose often 59.4 µM), inactives show at the highest dose activity, negative = IMPase inhibition, usual class: inhibitors;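 further: IP1 builds up when IMPase is blocked and the TR-FRET signal falls; potency means the concentration at half of the fitted maximal effect; plate controls were basal vehicle for no effect and high inhibitor control for full effect; nearly all actives have a fitted effect of over 50% in size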
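IP1 accumulation measured by competitive TR-FRET in lysed CHO-M1 cells after 30 min compound exposure at 37C, with a small lithium addition to potentiate weak responses. Hill-equation AC50 from ratio and donor-channel data.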
12-hLO inh = inhibitors of human 12-lipoxygenase (ALOX12); P18054; purified 12-hLO, xylenol orange hydroperoxide absorbance; Potency, µM (top dose mostly 57.1 µM), without a hit: at the top dose activity change, negative = inhibition, most hits filed as inhibitors; 150,000 compounds, 0.12% hits; AID 1452; further: potency means the concentration at half of the fitted maximal effect; nearly all actives have a fitted effect of over 55% in size
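Purified human 12hLO (150 nM), preincubated 15 min with compound, then 40 uM arachidonic acid for 30 min, room temperature, Hepes pH 7.0 with 0.01% Triton X-100. Hydroperoxide detected by ferrous iron/xylenol orange; 573/405 nm absorbance ratio gives reaction progress.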
IMPase inh = IMPase inhibition in cells; CHO-M1 cells, IP1 accumulation, HTRF TR-FRET ratio; AID 901; 120,000 tested, under 10 active; inhibition (IP1 accumulation), % at 46.1 µM; P97697; active means well fitted curve in the direction sought with a large enough effect in the signal ratio, not every such curve was filed as active; inconclusive means small, poorly fitted or top-dose-only effect, or a change in a side signal; inactive means no such curve, though single readings can be large or run the other way; the % refers to the signal ratio;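 further: cells stimulated with carbachol in lithium chloride buffer; plate controls were DMSO basal wells for no effect and reference inhibitor wells for full effect; higher means more IMPase inhibition seen as more IP1 and lower FRET ratio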
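Elevated IP1 in lysates lowers TR-FRET signal (665/620 ratio and 620 channel reported). Cells were CHO-M1, given carbachol (50 uM as added) plus 50mM LiCl, pH 7.4, 30 min, 37C; compounds titrated up to 46 uM; AC50 by Hill equation.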
HPGD inh = inhibitors of human 15-hydroxyprostaglandin dehydrogenase (HPGD); P15428; purified HPGD, NADH fluorescence kinetic, PGE2 substrate; Potency, µM, for inactives: at the highest dose activity change, negative = inhibition, actives largely listed as inhibitors; 150,000 compounds, 4.3% hits; active means well fitted inhibition curve with a large enough effect, not every such curve was filed as active; inconclusive means small, poorly fitted or top-dose-only effect, or another doubt; inactive means no such curve, though single readings can be large or run the other way; further: potency means the concentration at half of the fitted maximal effect
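NADH formation kinetics: reaction with 30 uM PGE2 and 1 mM NAD+ (final), 20 nM enzyme, Tris-HCl pH 8 with Tween 20, after 15 min compound preincubation at room temperature. Fluorescence change, last versus first of five reads.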
Numbers without * were called inactive; [ ] = another dose, or the depositor's remark. Hits are enriched below; roughly 8.9% of the tested compounds scored in any of these assays. Unless noted, the call rests on the fitted dose curve; in most records, active means well fitted curve in the direction sought with a large enough effect; inconclusive means small, poorly fitted or top-dose-only effect, or another doubt; inactive means no such curve, though single readings can be large; an effect the other way counts as inactive or inconclusive. Unless noted, on the % scale 0 is the no-effect control and ±100 the full control effect.

For N#CCCN(Cc1ccccc1)C(=S)NC(=O)c1ccccc1 the results were NPSR antagonist 7%[46.1 µM], ALDH1A1 inh 14µM*, IMPase Li inh -14%, 12-hLO inh 1%, IMPase inh 0 and HPGD inh -25%.
Screening CN(C)S(=O)(=O)c1cccc(-c2nnc(SCc3cc(Cl)cc4c3OCOC4)n2N)c1 returned NPSR antagonist -3%[46.1 µM], ALDH1A1 inh 25µM*, IMPase Li inh 0%[38.3 µM], 12-hLO inh -12%, IMPase inh 2 and HPGD inh 7.1µM*.
For CCN(CC)CCOc1c(C)cccc1Cl the results were NPSR antagonist 13%, ALDH1A1 inh -13% and IMPase Li inh 6%.
Screening Cc1ccc(-c2c[nH]c(=S)n2-c2ccccc2)cc1 returned NPSR antagonist -19%, ALDH1A1 inh 1µM* and IMPase Li inh 0%.
`Oc1cc2c(cc1O)[C@@H]1c3ccc(O)c(O)c3OC[C@]1(O)C2` gave ALDH1A1 inh -2%, IMPase Li inh 17% and HPGD inh 11µM*.
COC(=O)Nc1nn(-c2ccc(OC)cc2)c(=O)c(C#N)c1C was read as NPSR antagonist 2%, ALDH1A1 inh 25µM* and IMPase Li inh -5%.
Screening COc1ccc(-c2csc(NC(=O)CSc3nnc(Nc4ccccc4C)s3)n2)cc1 returned NPSR antagonist 1%, ALDH1A1 inh 25µM* and IMPase Li inh -4%.
COC(=O)c1cc(NC(C)=O)ccc1N1CCOCC1 was read as NPSR antagonist 18%, ALDH1A1 inh 7% and IMPase Li inh -4%.
`COc1ccc(Cl)cc1NC(=S)Nc1ccc(Cl)cn1` gave NPSR antagonist -8%, ALDH1A1 inh -9% and IMPase Li inh -3%.
Screening c1ccc(Nc2cccc(Nc3ccccc3)c2)cc1 returned NPSR antagonist -27%, ALDH1A1 inh inconclusive, IMPase Li inh 19%, 12-hLO inh -11% and HPGD inh 8%.
For Cc1ccc(-c2noc(C3CCCN(S(=O)(=O)c4ccc(S(=O)(=O)N(C)C)cc4)C3)n2)o1 (configuration not stated) the results were NPSR antagonist inconclusive, ALDH1A1 inh 25µM*, IMPase Li inh 37%[38.3 µM], 12-hLO inh 4%, IMPase inh 4 and HPGD inh -12%.
O=C(NNc1ccccc1F)c1ccccc1 was read as NPSR antagonist -2%[7.67 µM].
For CCOC(=O)c1nn(-c2ccc(OC)cc2)c(=O)c2c(N)scc12 the results were NPSR antagonist 5%[46.1 µM], ALDH1A1 inh 8.9µM*, IMPase Li inh 23%[38.3 µM], 12-hLO inh -21%, IMPase inh -12[1.84 µM] and HPGD inh -26%.
For CCc1nc2ccc(C(=O)Nc3ccc4c(c3)OCO4)cc2nc1CC the results were NPSR antagonist 1%, ALDH1A1 inh inconclusive and IMPase Li inh 3%.
`CCCCN1CNC(=S)N(Cc2ccccc2)C1` gave NPSR antagonist -2%[46.1 µM], ALDH1A1 inh 0%, IMPase Li inh -6%, 12-hLO inh -12%, IMPase inh -6 and HPGD inh -16%.
CC1=NN(c2ccccc2)C(=O)/C1=C\c1ccc(Oc2ccc([N+](=O)[O-])cc2[N+](=O)[O-])cc1 was read as NPSR antagonist -10%, ALDH1A1 inh 8.9µM*, IMPase Li inh 6%, 12-hLO inh -5%, IMPase inh -8 and HPGD inh 8.9µM*.
